{"source": "paper PMC5540273", "about": "(PLoS ONE, 2017);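 also: KINOMEscan kinase panel screen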", "data": [{"system": "TIE1", "details": "concentration: 1 μM, replicates: in singlicate; n = 1", "units": {"%Inh": "%"}, "values": [{"smiles": "Cc1ccc(C(=O)N2CC[C@@H](O)C2)cc1-n1c(C)cc(OCc2ccc(F)cc2F)c(Br)c1=O", "%Inh": 0}, {"smiles": "Oc1cc(Nc2ccnc3cc(I)ccc23)ccc1F", "note": "[GW552771]", "%Inh": 0}, {"smiles": "c1ccc(-c2n[nH]cc2Nc2ccnc3ccccc23)nc1", "note": "[GW694077]", "%Inh": 0}, {"smiles": "CC(C)c1nc(-c2cccc(NS(=O)(=O)c3c(F)cccc3F)c2F)c(-c2ccnc(Nc3ccc(N4CCOCC4)nc3)n2)s1", "note": "[GSK2008607]", "%Inh": 91.2}, {"smiles": "Cn1cc(-c2[nH]c3cc(NC(=O)[C@H](N)C4CCCCC4)cc4c3c2C=NNC4=O)cn1", "%Inh": 83}, {"smiles": "C[C@@H](Oc1cc(-n2cnc3cc(-c4ccnc(NCCS(C)(=O)=O)c4)ccc32)sc1C(N)=O)c1ccccc1Cl", "note": "[GSK907232]", "%Inh": 78}]}, {"system": "T1, TIE2", "T1 construct": "gene TEK", "details": "concentration: 1 μM, replicates: in singlicate; n = 1", "units": {"%Inh": "%"}, "values": [{"smiles": "Cn1cc(-c2ccc3c(c2)CCN3C(=O)Cc2cccc(Cl)c2)c2c(N)ncnc21", "note": "[GSK2606590]", "%Inh": 45}, {"smiles": "COc1ccc(-c2coc3ccc(-c4nnc(SCc5ccc(OC)c(C(F)(F)F)c5)o4)cc23)cc1", "%Inh": 0}, {"smiles": "CCS(=O)(=O)c1ccc(OC)c(Nc2nccc(-c3c(-c4cccc(NC(=O)c5c(F)cccc5F)c4)nn4ncccc34)n2)c1", "note": "[GSK326180]", "%Inh": 37}, {"smiles": "O=C(Nc1cccc(-c2nn3ccccc3c2-c2ccnc(Nc3cccc(C(F)(F)F)c3)n2)c1)c1c(F)cccc1F", "note": "[GSK292658]", "%Inh": 0}, {"smiles": "NCCCC(NC(=O)c1cc(Br)c(-c2ccnc3[nH]ccc23)s1)c1ccccc1.O=C(O)C(F)(F)F.O=C(O)C(F)(F)F", "note": "(stereo not shown) [GSK1287544]", "%Inh": 15}, {"smiles": "CC(=O)Nc1nc2cnc(Nc3cc(NC(=O)c4cccc(C5(C#N)CC5)c4Cl)ccc3C)nc2s1", "%Inh": 8}, {"smiles": "COc1ccc(CNC(=O)NC2CCN(c3ccnc(Nc4ccc(F)cc4)n3)CC2)cc1", "note": "[GSK1379788]", "%Inh": 0}, {"smiles": "Clc1ccc(-c2nn3ncccc3c2-c2ccnc(Nc3ccc4c(c3)OCCO4)n2)cc1", "note": "[GW829116]", "%Inh": 0}, {"smiles": "CC(C)(C)c1ccc2nccc(Nc3cccc(O)c3)c2c1", "note": "[GW856795]", "%Inh": 2}, {"smiles": "COc1cc(Nc2nccc(N3CCC(NC(=O)Nc4cccc(C(C)=O)c4)C3)n2)cc(OC)c1OC", "note": "(stereo not shown) [GSK1379753]", "%Inh": 1}, {"smiles": "COc1cc(Nc2nccc(-c3c(-c4cccc(NC(=O)c5c(F)cccc5F)c4)nn4ccccc34)n2)cc(OC)c1OC", "note": "[GSK323521]", "%Inh": 46}, {"smiles": "COc1cccc(NC(=O)NC2CCN(c3ccnc(Nc4cc(OC)c(OC)c(OC)c4)n3)C2)c1", "note": "(stereo not shown) [GSK1379763]", "%Inh": 0}, {"smiles": "O=C(O)C(F)(F)F.O=C(O)C(F)(F)F.O=c1[nH]ccc2nc(N[C@@H]3CCCNC3)nc(Nc3ccc(S(=O)(=O)N4CCOCC4)cc3)c12", "note": "[GSK2177277]", "%Inh": 0}, {"smiles": "CCCCc1nn2ncccc2c1-c1ccnc(Nc2ccc(N3CCN(C)CC3)cc2)n1", "note": "[GW684941]", "%Inh": 80}, {"smiles": "CN(c1ccc(NC(=O)Nc2cc(C(F)(F)F)ccc2F)cc1)c1ccnc(Nc2ccc(S(N)(=O)=O)cc2)n1", "note": "[GW809893]", "%Inh": 99.6}, {"smiles": "Nc1ncc(-c2cccnc2)c2scc(-c3ccc4c(c3)CCN4C(=O)Cc3ccccc3)c12", "note": "[GSK683281]", "%Inh": 57}, {"smiles": "Cc1ccc(C(=O)Nc2ccc(Nc3ccnc4cc(-c5nccs5)ccc34)cc2O)cc1.Cl", "note": "[GW494702]", "%Inh": 5}, {"smiles": "COc1cc(Nc2nccc(N3CCC(NC(=O)c4cc5ccccc5s4)C3)n2)cc(OC)c1OC", "note": "(stereo not shown) [GSK1379760]", "%Inh": 0}, {"smiles": "O=C(Nc1cccc(-c2nn3ccccc3c2-c2ccnc(Nc3cccc(F)c3)n2)c1)c1c(F)ccc(F)c1Cl", "note": "[GSK357952]", "%Inh": 22}, {"smiles": "CN(C)Cc1ccc(-c2ccc3c(Nc4ccc(Oc5ccccn5)cc4)ccnc3c2)o1", "note": "[GW567148]", "%Inh": 0}, {"smiles": "CNC(=O)c1ccccc1Nc1nc(Nc2ccc(N3CCOCC3)cc2)ncc1Cl.Cl", "note": "[GSK1576028]", "%Inh": 97.9}, {"smiles": "Cl.Cl.NCC(NC(=O)c1cc(-c2ccccc2)c(-c2ccnc3[nH]ccc23)s1)c1ccccc1", "note": "(stereo not shown) [GSK1321561]", "%Inh": 0}, {"smiles": "COc1ccc(Nc2nccc(N3CCC(NC(=O)Nc4cccc(OC)c4)C3)n2)cc1", "note": "(stereo not shown) [GSK1379742]", "%Inh": 0}, {"smiles": "COC(=O)Nc1nc2cc(Oc3ccc(NC(=O)Nc4cc(C(F)(F)F)ccc4F)cn3)ccc2[nH]1.Cl.Cl", "note": "[GW681170]", "%Inh": 98.6}, {"smiles": "O=C(Nc1n[nH]c2cc(-c3ccoc3)ccc12)C1CC1", "note": "[SB-738481]", "%Inh": 5}, {"smiles": "CSc1cccc2c(-c3ccncn3)c(-c3ccc(F)cc3)nn12", "note": "[GW514786]", "%Inh": 0}, {"smiles": "c1ccc(Oc2ccc(Nc3ccnc4cc(-c5ccc(CNCCN6CCOCC6)o5)ccc34)cc2)nc1", "note": "[GW567145]", "%Inh": 0}, {"smiles": "Nc1ncnc2c1nc(-c1ccccc1)n2-c1ccccc1", "note": "[SKF-97293]", "%Inh": 11}, {"smiles": "Cl.c1ccc(-c2ccc3c(Nc4ccc5[nH]ccc5c4)ccnc3c2)nc1", "note": "[GW440138]", "%Inh": 0}, {"smiles": "Cl.NC(=O)c1cccc(Nc2nccc(Nc3ccc(Oc4c(Cl)cccc4Cl)c(Cl)c3)n2)c1", "note": "[GW659009]", "%Inh": 0}, {"smiles": "Cc1occc1-c1ncc(OC[C@@H](N)Cc2c[nH]c3ccccc23)cc1-c1ccc2[nH]nc(C)c2c1.O=C(O)C(F)(F)F", "note": "[GSK682037]", "%Inh": 0}, {"smiles": "Cc1ccc(C(=O)N2CC[C@@H](O)C2)cc1-n1c(C)cc(OCc2ccc(F)cc2F)c(Br)c1=O", "%Inh": 20}, {"smiles": "Oc1cc(Nc2ccnc3cc(I)ccc23)ccc1F", "note": "[GW552771]", "%Inh": 0}, {"smiles": "c1ccc(-c2n[nH]cc2Nc2ccnc3ccccc23)nc1", "note": "[GW694077]", "%Inh": 0}, {"smiles": "CC(C)c1nc(-c2cccc(NS(=O)(=O)c3c(F)cccc3F)c2F)c(-c2ccnc(Nc3ccc(N4CCOCC4)nc3)n2)s1", "note": "[GSK2008607]", "%Inh": 99.1}, {"smiles": "Cn1cc(-c2[nH]c3cc(NC(=O)[C@H](N)C4CCCCC4)cc4c3c2C=NNC4=O)cn1", "%Inh": 42}, {"smiles": "C[C@@H](Oc1cc(-n2cnc3cc(-c4ccnc(NCCS(C)(=O)=O)c4)ccc32)sc1C(N)=O)c1ccccc1Cl", "note": "[GSK907232]", "%Inh": 56}]}]}
